These results are taken from PubChem BioAssay (EPA / NIEHS).

Read-out in one test: TIMP1, TIMP1 (gene 7076)
Briefly: LTEA_HepaRG_TIMP1: Life Technologies and Expression Analysis (LTEA) Assay for TIMP1 using HepaRG (AID 2283534; active = hit-call score of the fitted dose curve at least 0.9, where 1 is the maximum; inactive = score below 0.9). As to conditions: mRNA level, 48 h; actives raise or lower the signal. The method, boiled down: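 Bidirectional change in TIMP1 transcript versus 0.5% DMSO, measured by TaqMan qRT-PCR with three housekeeping genes for normalization. HepaRG human liver cells dosed 48 h in duplicate, top concentration 100 uM with half-log dilutions.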

Read-out in test [1]: Tumor necrosis factor receptor 1 (TNFRSF1A), TNFRSF1A (gene 7132)
Briefly: LTEA_HepaRG_TNFRSF1A: Life Technologies and Expression Analysis (LTEA) Assay for Tumor necrosis factor receptor 1 (TNFRSF1A) using HepaRG (AID 2283535; active = hit-call score of the fitted dose curve at least 0.9, where 1 is the maximum; inactive = score below 0.9). As to conditions: mRNA level, 48 h; actives raise or lower the signal. The method, boiled down:
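mRNA measured by qRT-PCR (TaqMan, Fluidigm arrays) against ACTB/GAPDH/POLR2A housekeepers after 48 h chemical exposure of HepaRG cells. Top concentration 100 uM, half-log 8-point series, duplicates; vehicle 0.5% DMSO, both fit directions.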

Read-out in test [2]: Thyroid Hormone Responsive (THRSP), THRSP (gene 7069)
Nature of the test: LTEA_HepaRG_THRSP: Life Technologies and Expression Analysis (LTEA) Assay for Thyroid Hormone Responsive (THRSP) using HepaRG (AID 2283536; active = hit-call score of the fitted dose curve at least 0.9, where 1 is the maximum; inactive = score below 0.9). As to conditions: mRNA level, 48 h; actives raise or lower the signal. The method, boiled down: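 Differentiated human HepaRG cells were exposed in duplicate for 48 h in serum-free induction medium to eight concentrations (top 100 uM, half-log steps, 0.5% DMSO). Expression was quantified by TaqMan qRT-PCR, normalized to ACTB, GAPDH and POLR2A, with bidirectional fitting against DMSO.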

Read-out in test [3]: Cellular tumor antigen p53 (Homo sapiens) (UniProt P04637)
Nature of the test: LTEA_HepaRG_TP53: Life Technologies and Expression Analysis (LTEA) Assay for Tumor Protein P53 (TP53) using HepaRG (AID 2283537; active = hit-call score of the fitted dose curve at least 0.9, where 1 is the maximum; inactive = score below 0.9). As to conditions: mRNA level, 48 h; actives raise or lower the signal. The method in brief: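 Differentiated HepaRG cells in serum-free induction medium exposed 48 h in duplicate to 8 half-log concentrations, top 100 uM, 0.5% DMSO. TP53 mRNA by TaqMan qRT-PCR (Fluidigm), normalized to ACTB, GAPDH, POLR2A; fitted bidirectionally versus DMSO.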

Read-out in test [4]: UDP glucuronosyltransferase (UGT1A1), UGT1A1 (gene 54658)
Briefly: LTEA_HepaRG_UGT1A1: Life Technologies and Expression Analysis (LTEA) Assay for UDP glucuronosyltransferase (UGT1A1) using HepaRG (AID 2283538; active = hit-call score of the fitted dose curve at least 0.9, where 1 is the maximum; inactive = score below 0.9). As to conditions: mRNA level, 48 h; actives raise or lower the signal. The method, boiled down:
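Differentiated human HepaRG cells in serum-free induction medium were exposed in duplicate for 48 h to eight half-log concentrations up to 100 uM in 0.5% DMSO. UGT1A1 mRNA was quantified by TaqMan qRT-PCR, normalized to ACTB, GAPDH and POLR2A, and fitted bidirectionally against DMSO.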

Read-out in test [5]: UDP glucuronosyltransferase (UGT1A6), UGT1A6 (gene 54578)
Briefly: LTEA_HepaRG_UGT1A6: Life Technologies and Expression Analysis (LTEA) Assay for UDP glucuronosyltransferase (UGT1A6) using HepaRG (AID 2283539; active = hit-call score of the fitted dose curve at least 0.9, where 1 is the maximum; inactive = score below 0.9). Particulars: mRNA level, 48 h; actives raise or lower the signal. The method, boiled down: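 Expression was quantified by TaqMan qRT-PCR on Fluidigm arrays with ACTB/GAPDH/POLR2A normalization and bidirectional fitting against 0.5% DMSO. HepaRG cells (~100,000/well) were treated in duplicate for 48 h at eight half-log concentrations up to 100 uM in serum-free induction medium.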

Read-out in test [6]: X-box binding protein 1 (XBP1), XBP1 (gene 7494)
Nature of the test: LTEA_HepaRG_XBP1: Life Technologies and Expression Analysis (LTEA) Assay for X-box binding protein 1 (XBP1) using HepaRG (AID 2283540; active = hit-call score of the fitted dose curve at least 0.9, where 1 is the maximum; inactive = score below 0.9). As to conditions: mRNA level, 48 h; actives raise or lower the signal. The method, boiled down:
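XBP1 transcript by qRT-PCR (housekeeping-normalized: ACTB, GAPDH, POLR2A) after 48 h chemical treatment of HepaRG cells, 8-point half-log series topping at 100 uM, vehicle 0.5% DMSO. Gain and loss of signal fitted relative to DMSO.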

Test [7] in a line: LTEA_HepaRG_LDH_cytotoxicity: Cytotoxicity Assessment in the Life Technologies and Expression Analysis (LTEA) Assay (AID 2283563). The method in brief:
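LDH release into culture medium read after 48 h chemical treatment of HepaRG cells. Duplicate wells, eight-point half-log series topping at 100 uM, 0.5% DMSO vehicle and baseline.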

A short description of test [8]: ATG_XTT_Cytotoxicity: Cytotoxicity Assessment in the Attagene TRANS-FACTORIAL HepG2 Assay (AID 2283584). The method, boiled down:
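Viability endpoint from XTT after 24 h chemical exposure of reporter-transfected human HepG2 liver cells; signal loss fitted relative to DMSO negative control.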

The target of test [9] is Cellular tumor antigen p53 (Homo sapiens) (UniProt P04637). Briefly: TOX21_p53_BLA_p2_ratio: Tox21 HCT-116 p53 Agonism Beta-lactamase Assay, Ratio, Phase 2 (AID 2283592). The method, boiled down:
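Gain-of-signal p53 agonism was scored from the beta-lactamase FRET ratio (460/530 nm, 405 nm excitation) in HCT116 cells treated 16 h at 37C, 5% CO2, with DMSO serving as negative control and baseline.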

The target is the same in test [10]. Nature of the test: TOX21_p53_BLA_p3_ratio: Tox21 HCT-116 p53 Agonism Beta-lactamase Assay, Ratio, Phase 3 (AID 2283596). The method in brief:
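HCT116 p53-bla cells (4000/well) given compound in DMSO (217-fold dilution) after 5 h, incubated 16 h at 37C. CCF4-AM substrate 2 h at room temperature; 460/530 nm emission ratio, gain fitted against DMSO.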

Test [11] is described as follows: TOX21_p53_BLA_p4_viability: Viability Assessment in the Tox21 HCT-116 p53 Agonism Beta-lactamase Assay, Phase 4 (AID 2283597).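 Also: hits lower the luminescence signal meaning cytotoxicity.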 The method in brief: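 Following a 16 h exposure at 37C, the treated HCT116 wells were first read for the FRET ratio. They were then lysed with CellTiter-Glo, and ATP luminescence was recorded after 30 min at room temperature.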
In test [12] the target is Cellular tumor antigen p53 (Homo sapiens) (UniProt P04637). Nature of the test: TOX21_p53_BLA_p5_ratio: Tox21 HCT-116 p53 Agonism Beta-lactamase Assay, Ratio, Phase 5 (AID 2283599). The method in brief: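 HCT-116 cells carrying a p53-inducible beta-lactamase reporter were seeded at 4000 cells/well and dosed after 5 h with compound in DMSO (217-fold dilution). After 16 h at 37C, CCF4-AM substrate was added for 2 h, and the 460/530 nm emission ratio was scored as gain-of-signal versus DMSO.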

Test [13] shares this target. Nature of the test: TOX21_p53_BLA_p4_ratio: Tox21 HCT-116 p53 Agonism Beta-lactamase Assay, Ratio, Phase 4 (AID 2283601). The method in brief:
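HCT116 cells carrying an inducible beta-lactamase reporter were plated at 4000 cells/well, rested 5 h, then exposed to compounds in DMSO (217-fold dilution) for 16 h at 37C. CCF4-AM substrate was loaded 2 h at room temperature; 460/530 nm emission ratio scored gain-of-signal versus DMSO.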

Test [14] in a line: Tanguay_ZF_120hpf_MORT_legacy: (Legacy) Oregon State University Tanguay Lab 120 Hour Post-fertilization zebrafish Assay for Mortality (AID 2283633). The method in brief:
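Static waterborne exposure from 6 to 120 hpf at 28C of single dechorionated wild-type (5D) embryos per well, 0.64% DMSO final. Death recorded present/absent by brightfield at 24 and 120 hpf.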

Test [15] in a line: Tanguay_ZF_120hpf_YSE_legacy: (Legacy) Oregon State University Tanguay Lab 120 Hour Post-fertilization zebrafish Assay for Yolk Sac Edema (AID 2283634).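 As to AC50: actives raise the incidence of yolk sac edema above the DMSO baseline.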 The method, boiled down: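 Presence or absence of yolk sac edema was recorded at 120 hpf in surviving larvae. These were wild-type Tropical 5D embryos, chorion removed at 4 hpf, held in static exposure at 28C from 6 hpf with 0.64% DMSO vehicle.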

Test [16] can be described thus: Tanguay_ZF_120hpf_AXIS_legacy: (Legacy) Oregon State University Tanguay Lab 120 Hour Post-fertilization zebrafish Assay for Body Axis Malformation (AID 2283635).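 As to AC50: potency for an increased fraction of larvae scored with body axis malformation.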 The method in brief:
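Binary scoring of axis defects at 120 hpf under brightfield, fitted positive versus DMSO. Tropical 5D embryos, chorion removed by pronase at 4 hpf, were singly exposed in sealed, dark plates at 28C from 6 hpf; DMSO 0.64% final.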

Test [17] in a line: TOX21_p53_BLA_p2_viability: Viability Assessment in the Tox21 HCT-116 p53 Agonism Beta-lactamase Assay, Phase 2 (AID 2283591).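 Also: compound exposure lasted 16 h at 37 °C; actives lower the ATP signal meaning cytotoxicity.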 The method, boiled down:
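HCT-116 p53-bla cells (4000/well) rested 5 h at 37C, then received compounds in DMSO (217-fold dilution) for 16 h at 37C, 5% CO2. After the CCF4 read, CellTiter-Glo was added; ATP luminescence was read after 30 min at room temperature.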

The nature of test [18]: TOX21_p53_BLA_p3_viability: Viability Assessment in the Tox21 HCT-116 p53 Agonism Beta-lactamase Assay, Phase 3 (AID 2283593).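 Also: cells exposed to compound for 16 h before reading.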 The method in brief:
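HCT-116 cells (4000/well) rested 5 h at 37C, then got DMSO compounds by pin tool (217-fold dilution) for 16 h at 37C, 5% CO2. After the bla read, CellTiter-Glo was added and luminescence read at 30 min, room temperature.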

Test [19] is described as follows: TOX21_p53_BLA_p5_viability: Viability Assessment in the Tox21 HCT-116 p53 Agonism Beta-lactamase Assay, Phase 5 (AID 2283600). The method in brief:
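After the 460/530 nm beta-lactamase measurement, the wells received an ATP-detection luciferase reagent; signal was read 30 min later at RT. Compound treatment lasted 16 h on cells pre-incubated 5 h post-seeding.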

Inconclusive results are not listed. Active and inactive are the calls of the source. The calls were made as follows, unless noted: active = hit-call score of the fitted dose curve at least 0.9, where 1 is the maximum; inconclusive = response in the unintended direction; inactive = score below 0.9.

Sequence of Cellular tumor antigen p53 (Homo sapiens) (P04637 whole entry, looked up): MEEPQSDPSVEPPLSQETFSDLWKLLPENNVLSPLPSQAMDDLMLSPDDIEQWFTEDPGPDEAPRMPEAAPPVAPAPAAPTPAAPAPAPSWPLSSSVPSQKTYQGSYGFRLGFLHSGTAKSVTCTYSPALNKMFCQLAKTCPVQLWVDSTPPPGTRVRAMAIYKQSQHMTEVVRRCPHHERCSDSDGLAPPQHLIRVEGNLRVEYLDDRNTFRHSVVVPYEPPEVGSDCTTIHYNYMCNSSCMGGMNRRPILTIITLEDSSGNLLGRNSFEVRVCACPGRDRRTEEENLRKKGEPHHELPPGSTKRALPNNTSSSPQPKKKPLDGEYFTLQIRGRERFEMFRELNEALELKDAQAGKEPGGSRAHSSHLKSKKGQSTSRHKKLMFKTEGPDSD

With `CSC(=O)c1cccc2nnsc12`, the outcome is “inactive” in the test with TIMP1, TIMP1 (gene 7076); “inactive” in [1]; “inactive” in [2]; “inactive” in test [3]; “inactive” in test [4]; “inactive” in test [5]. For the same compound, the call in test [6], in [7], in [8], in test [9], in [10] and in test [11] was inactive. The outcome in [12], in [13], in test [14], in test [15] and in test [16] was inactive.

In the case of `C[C@]12CC[C@@H]3c4ccc(O)cc4C[C@@H](CCCCCCCCCS(=O)CCCC(F)(F)C(F)(F)F)[C@H]3[C@@H]1CC[C@@H]2O` (stereo partly specified), the outcome in the test with TIMP1, TIMP1 (gene 7076) was “inactive”; in test [7], “inactive”; in test [8], “inactive”; in test [17], “inactive”; in test [9], “inactive”; in test [18] it was “inactive”. The outcome in [10], in test [11], in [12], in test [19], in test [13] and in test [14] was inactive. Besides, the compound was called inactive in [15] and in [16]. Moreover, the AC50 is 0.0802 µM (active) in test [1]; 13.7 µM (active) in test [2]; 0.0628 µM (active) in [3]; 26.9 µM (active) in test [4]; 50 µM (active) in test [5]; 0.0493 µM (active) in [6].

With `O=C(O)C1(C(=O)Nc2ccc(Cl)cc2Cl)CC1`, the outcome is “inactive” with TIMP1, TIMP1 (gene 7076); “inactive” in test [1]; “inactive” in [3]; “inactive” in test [4]; “inactive” in test [7]; “inactive” in test [17]. Also, the compound was called inactive in [18], in test [10], in test [11], in test [12], in [19] and in [14]. Also, the half-maximal activity concentration (AC50) in test [2] was 78 µM (active); in [5], 79.6 µM (active); in test [6], 69.2 µM (active); in test [9], 18.6 µM (active); in test [13] it was 46.1 µM (active); in test [15], 32.3 µM (active). For the same compound, the AC50 in [16] was 10 µM (active).

The AC50 is the midpoint of the concentration-response curve, whichever way the signal moves.
